ANO1 block: mouse TMEM16A channel inhibition, primary screen | normalized B-score (activity score, 25-100; higher = stronger inhibition) at 10 µM | AID 588511 | HEK293 TMEM16A/YFP iodide influx fluorescence, ionomycin | 310,000 compounds, 1.2% hits | Q8BHY3;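 active = ratio plate-corrected score three or more library SD toward inhibition, starting fluorescence score within five deviations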;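 also: score derived from kinetic fluorescence span divided by baseline fluorescence per well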
Target sequence (Q8BHY3 whole entry, looked up): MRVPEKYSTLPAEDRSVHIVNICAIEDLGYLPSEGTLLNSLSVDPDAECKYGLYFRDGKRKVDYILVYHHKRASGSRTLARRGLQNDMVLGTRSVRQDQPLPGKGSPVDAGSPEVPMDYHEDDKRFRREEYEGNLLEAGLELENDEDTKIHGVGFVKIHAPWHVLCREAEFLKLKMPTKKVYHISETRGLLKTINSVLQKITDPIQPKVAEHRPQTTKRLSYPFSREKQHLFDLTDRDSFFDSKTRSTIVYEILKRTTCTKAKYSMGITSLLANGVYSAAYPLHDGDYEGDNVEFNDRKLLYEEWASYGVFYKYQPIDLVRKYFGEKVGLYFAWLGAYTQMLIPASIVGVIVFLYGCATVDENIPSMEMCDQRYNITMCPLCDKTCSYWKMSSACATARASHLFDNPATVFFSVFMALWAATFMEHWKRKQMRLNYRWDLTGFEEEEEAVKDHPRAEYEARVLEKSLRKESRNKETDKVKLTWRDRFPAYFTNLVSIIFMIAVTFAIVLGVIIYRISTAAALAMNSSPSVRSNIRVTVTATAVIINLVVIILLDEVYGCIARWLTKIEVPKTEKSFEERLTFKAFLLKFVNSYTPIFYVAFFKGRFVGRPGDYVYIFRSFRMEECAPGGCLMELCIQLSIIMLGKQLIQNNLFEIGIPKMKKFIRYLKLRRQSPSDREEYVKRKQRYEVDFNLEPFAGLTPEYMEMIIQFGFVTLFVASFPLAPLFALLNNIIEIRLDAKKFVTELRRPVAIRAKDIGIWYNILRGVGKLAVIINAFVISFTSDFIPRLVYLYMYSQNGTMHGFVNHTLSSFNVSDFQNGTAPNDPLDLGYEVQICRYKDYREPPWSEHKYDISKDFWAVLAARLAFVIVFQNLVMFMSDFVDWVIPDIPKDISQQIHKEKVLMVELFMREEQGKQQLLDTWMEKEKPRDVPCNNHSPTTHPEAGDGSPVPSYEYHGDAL
CHT PAM: allosteric activators of human choline transporter CHT; CHT-expressing cells, membrane potential dye, choline EC20; stronger effect = higher value; LV-AA mutant CHT in HEK293 cells; B-score at 10 µM; 310,000 compounds, 0.49% hits; Q9GZV3; AID 488977;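 active = initial fluorescence not abnormally high and integrated response B-score, plate-corrected, over 3 SD above library mean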
CHT inh: human CHT choline transport inhibition | AID 488975 | CHT-expressing cells, membrane potential dye, choline response; stronger effect = lower value | B-score at 10 µM | 310,000 compounds, 0.86% hits | Q9GZV3;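 active = B-score over 3 SD under the library average, and starting fluorescence ratio not unusually high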;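 also: choline stimulus applied at its EC90 after an EC20 pre-addition; B-score computed on integrated fluorescence ratio after choline addition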
PKA-R1A act: activators of PKA-R1A complex. P00514+P68181. PKA-R1A dissociation, Cy5-IP20 fluorescence polarization; scaled: DMSO 0%, 113 µM cGMP 100%. activation, % at 11.4 µM. 340,000 compounds, 0.083% hits. AID 504707;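 active = percent activation above the mean of all tested compounds plus 3 SD, cut at about 19% in these data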;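 also: higher means more PKAc released from R1A so a rise in polarization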
PKA-R2B activ: activators of human PKA-R2B complex | P22694+P31323 | PKA-R2B holoenzyme dissociation, Cy5-IP20 fluorescence polarization; R2B truncated from residue 108, S112A mutant; 0% DMSO only, 100% 113 µM cGMP | activation, % at 11.4 µM | 340,000 compounds, 0.079% hits | AID 504700;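 active = activation above a cutoff set at the mean over all compounds plus 3 SD, cut at about 18% in these data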;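 also: higher means more holoenzyme dissociation and a rise in polarization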
TMEM16A act: activates or potentiates the mouse TMEM16A chloride channel | B-score at 10 µM | AID 623877 | HEK293 TMEM16A/YFP-H148Q/I152L, iodide quench fluorescence; stronger effect = lower value | 340,000 compounds, 0.3% hits | Q8BHY3;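 active = fluorescence-ratio B-score plate-corrected deviation score at least 3 library SD below zero, with starting fluorescence score within 5 deviations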;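 also: channel opened by trigger with iodide after compound preincubation; score built on the fluorescence ratio of max minus min over baseline; more negative score means more quench and so TMEM16A activation or potentiation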
TMEM16A reconf: re-confirmation of mouse TMEM16A chloride channel inhibitors; shares compounds with ANO1 block; HEK293 TMEM16A/YFP-H148Q, iodide quench fluorescence; ionomycin added to raise cell calcium; inhibition, % at 10 µM; 2,300 compounds, 39% hits;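 active = mean duplicate percent inhibition, scaled so buffer wells are 0 and the reference blocker 100, over three buffer SD above buffer mean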
TMEM16A Ca cntr: alters calcium mobilization in TMEM16A HEK293 cells, counter-screen; shares compounds with ANO1 block; TMEM16A/YFP HEK293, Fluo4 calcium mobilization; calcium response (% of ionomycin), % at 10 µM; 2,300 compounds, 2% hits;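 active = duplicate-averaged calcium signal over 20% of the ionomycin maximum, relative to buffer baseline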;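 also: each well's signal is peak minus trough fluorescence divided by its pre-addition baseline; 0% = buffer wells and 100% = ionomycin wells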
YFP-HEK293 quench: acts in parental YFP-HEK293 cells lacking TMEM16A, counter-screen. iodide YFP quench, ionomycin. 2,300 tested, under 10 active. YFP ratio F(max-min)/F0 at 10 µM. shares compounds with ANO1 block. AID 652233;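 active = yellow fluorescent protein signal ratio exceeding the buffer control mean by over 5 SD of those controls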;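 also: ratio is mean of duplicate wells from kinetic YFP trace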
ClC-1 rat inh: blocks the rat ClC-1 voltage-dependent chloride channel; shares compounds with ANO1 block; CHO ClC-1-YFP, iodide influx fluorescence quench; iodide control reads 0, buffer control 100; AID 652236; ratio percent, % at 10 µM; 2,300 tested, under 10 active;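 active = duplicate-mean ratio percent above the mean of iodide-only control wells, which defines zero, plus 5 of their SD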;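 also: higher percent means stronger block of ClC-1 iodide influx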
* = called active by the depositor. Only some compounds are listed: those with a hit (about 2.5% of all), similar ones and a draw of the others.

Screening COc1ccccc1C(=O)N(Cc1nc(-c2ccc(Cl)cc2)no1)C(C)C returned ANO1 block 100*, CHT PAM inactive, CHT inh inactive, PKA-R1A act -7.7, PKA-R2B activ -1.8, TMEM16A act inactive, TMEM16A reconf inactive, TMEM16A Ca cntr inactive, YFP-HEK293 quench -0.919 and ClC-1 rat inh -3.0.
For CC(=O)N(c1ccccc1)c1nc(C)cc(C)c1C#N the results were ANO1 block inactive, CHT PAM inactive, CHT inh inactive, PKA-R1A act 0.6, PKA-R2B activ -8.8 and TMEM16A act inactive.
Screening CCN1CCN(S(=O)(=O)c2cc(OCC(=O)NC3CCCCC3)c(C)cc2Cl)CC1 returned ANO1 block inactive, CHT PAM inactive, CHT inh inactive, PKA-R1A act 1.8, PKA-R2B activ 8.6 and TMEM16A act inactive.
For O=C(c1ccc2ncsc2c1)N1CCN(c2cccc(C(F)(F)F)c2)CC1 the results were PKA-R1A act -3.9, PKA-R2B activ -7.8 and TMEM16A act inactive.
Screening CC1Sc2ccc(S(=O)(=O)CCC(=O)NC3CCCC(C)C3C)cc2NC1=O (configuration not stated) returned ANO1 block inactive, CHT PAM inactive, CHT inh inactive, PKA-R1A act -3.9, PKA-R2B activ -11.6 and TMEM16A act inactive.
`COc1ccc(Cc2nnc(NC(=O)c3ccccc3C)s2)cc1` gave ANO1 block inactive, CHT PAM inactive, CHT inh inactive, PKA-R1A act 1.5, PKA-R2B activ 11.5 and TMEM16A act inactive.
For COc1cc2c(cc1OC)C(c1ccc(-c3ccc(Cl)c(Cl)c3)o1)=NCC2 the results were ANO1 block inactive, CHT PAM inactive, CHT inh inactive, PKA-R1A act -4.8, PKA-R2B activ 6.3 and TMEM16A act inactive.
Screening O=C1c2nccnc2C(=O)N1c1ccc(C(F)(F)F)cc1 returned ANO1 block inactive, CHT PAM inactive, CHT inh inactive, PKA-R1A act 8.5, PKA-R2B activ 3.9 and TMEM16A act inactive.
CCc1ccc([C@@H]2CC=C(C(=O)O)[C@H](c3ccc(F)cc3)N2S(=O)(=O)c2ccc(C)cc2)cc1 was read as ANO1 block 100*, CHT PAM inactive, CHT inh inactive, PKA-R1A act 0.0, PKA-R2B activ -4.5, TMEM16A act inactive, TMEM16A reconf inactive, TMEM16A Ca cntr inactive, YFP-HEK293 quench -1.04 and ClC-1 rat inh -12.0.
O=C(c1ccc2c(c1)OCO2)C1CCCN(Cc2ccc(OC(F)F)cc2)C1 (configuration not stated) was read as ANO1 block 25*, CHT PAM inactive, CHT inh inactive, PKA-R1A act 4.7, PKA-R2B activ 5.2, TMEM16A act inactive, TMEM16A reconf 21.0%*, TMEM16A Ca cntr inactive, YFP-HEK293 quench -1.03 and ClC-1 rat inh -13.5.
Cc1ccccc1C(=O)Nc1cc(S(=O)(=O)N2CCOCC2)ccc1N1CCN(C)CC1 was read as PKA-R1A act -0.2, PKA-R2B activ -2.0 and TMEM16A act inactive.
For O=C(Nc1nc(-c2ccc(-c3ccccc3)cc2)cs1)C1CCCO1 (configuration not stated) the results were ANO1 block 100*, CHT PAM inactive, CHT inh inactive, PKA-R1A act -2.7, PKA-R2B activ -2.6, TMEM16A act inactive, TMEM16A reconf inactive, TMEM16A Ca cntr inactive, YFP-HEK293 quench -0.901 and ClC-1 rat inh -21.0.
Cc1cc(Cl)c(S(=O)(=O)N2CCSCC2)cc1OCC(=O)NC1CCCCC1 was read as ANO1 block 100*, CHT PAM inactive, CHT inh inactive, PKA-R1A act -8.7, PKA-R2B activ -7.9, TMEM16A act inactive, TMEM16A reconf 27.5%*, TMEM16A Ca cntr inactive, YFP-HEK293 quench -0.9 and ClC-1 rat inh -11.5.
CCCOC(=O)c1ccc(NS(=O)(=O)c2cccs2)cc1 was read as ANO1 block 25*, CHT PAM inactive, CHT inh inactive, PKA-R1A act 3.2, PKA-R2B activ -7.9, TMEM16A act inactive, TMEM16A reconf inactive, TMEM16A Ca cntr inactive, YFP-HEK293 quench -0.946 and ClC-1 rat inh 2.0.
For COc1cccc(-c2c(C#N)c(N)nc3c2c(C)nn3-c2ccccc2)c1O the results were ANO1 block 100*, CHT PAM inactive, CHT inh inactive, PKA-R1A act -7.6, PKA-R2B activ -10.0, TMEM16A act inactive, TMEM16A reconf 45.0%*, TMEM16A Ca cntr inactive, YFP-HEK293 quench -0.904 and ClC-1 rat inh -10.0.
Cc1ccc(-c2noc(CSc3nnc(-c4ccncc4)n3-c3ccc(C)cc3)n2)cc1 was read as ANO1 block inactive, CHT PAM inactive, CHT inh inactive, PKA-R1A act 6.2, PKA-R2B activ 3.4 and TMEM16A act inactive.
For CN(C(=O)c1ccc(S(=O)(=O)c2cccc(Cl)c2)c([N+](=O)[O-])c1)C1CCCCC1 the results were ANO1 block 25*, CHT PAM inactive, CHT inh inactive, PKA-R1A act -6.0, PKA-R2B activ -5.5, TMEM16A act inactive, TMEM16A reconf inactive, TMEM16A Ca cntr inactive, YFP-HEK293 quench -1.06 and ClC-1 rat inh -9.5.
Screening CCOC(=O)/C=c1\s/c(=C\c2ccc3cc(OC)ccc3c2)c(=O)n1CC(=O)NCc1ccc2c(c1)OCO2 returned ANO1 block inactive, CHT PAM inactive, CHT inh inactive, PKA-R1A act -11.3, PKA-R2B activ -4.2, TMEM16A act inactive, TMEM16A reconf 31.0%*, TMEM16A Ca cntr inactive, YFP-HEK293 quench -0.977 and ClC-1 rat inh 17.0.
Screening CCc1ccc(NC(=O)c2ccc(F)c(S(=O)(=O)N(CC)c3ccccc3)c2)cc1 returned ANO1 block inactive, CHT PAM inactive, CHT inh inactive, PKA-R1A act -4.5, PKA-R2B activ -3.9 and TMEM16A act inactive.
